Compound activity (PubChem BioAssay)
A selection: hits, their analogues and other compounds. The true share with any hit is near 4.5%.
hcDAF12 agonist: H. contortus DAF-12 activation, primary screen | actives 1.4% (n = 370,000) | activation, % at 6.8 µM | HEK293 hcDAF-12 lit1-tk-luc reporter, luminescence; 0% DMSO, 100% Δ7-dafachronic acid;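 active = activation above the mean of all tested compounds plus 3 SD, cut at about 5.5% in these data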;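 note: 100% = response to 3 µM Δ7-dafachronic acid high control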
DAX1 inh-1: DAX1 (NR0B1) inhibition, primary screen. HEK293T StAR-luciferase reporter, SF-1/DAX-1 repression relief. inhibition, % at 6.8 µM. actives 1.1% (n = 370,000). AID 652010;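 active = inhibition above the mean over all tested compounds plus 3 SD, cut at about 3.6% in these data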;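 note: 0% = DAX-1 cells with DMSO and 100% = cells lacking DAX-1 with DMSO; higher inhibition means more luminescence from relief of DAX-1 repression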
GAA850 FXN act: activators of GAA850 frataxin (FXN) promoter. HEK293 lucGAA850 FXN promoter luciferase reporter, 24 h; percent of 10 µM SAHA response. actives 0.56% (n = 360,000). AID 540364. activation, % at 6 µM;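 active = activation above the average of all compounds screened plus 3 SD, cutoff fixed separately per campaign, cut at about 7.5% in these data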;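 note: 0% = DMSO wells and 100% = 10 µM SAHA wells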
DAX1 inh-2: inhibitors of human orphan nuclear receptor DAX1 (NR0B1); AID 504766; inhibition, % at 6.75 µM; actives 0.99% (n = 340,000); P51843; HEK293 Gal4-DAX1 luciferase reporter, luminescence;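 active = inhibition above the mean over all tested compounds plus 3 SD, cut at about 4.2% in these data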;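 note: 0% = DAX1-transfected cells with DMSO and 100% = empty-vector control cells with DMSO; inhibition shows as a rise in luminescence from relieved DAX1 repression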
Target sequence (P51843 207-470 limits assumed): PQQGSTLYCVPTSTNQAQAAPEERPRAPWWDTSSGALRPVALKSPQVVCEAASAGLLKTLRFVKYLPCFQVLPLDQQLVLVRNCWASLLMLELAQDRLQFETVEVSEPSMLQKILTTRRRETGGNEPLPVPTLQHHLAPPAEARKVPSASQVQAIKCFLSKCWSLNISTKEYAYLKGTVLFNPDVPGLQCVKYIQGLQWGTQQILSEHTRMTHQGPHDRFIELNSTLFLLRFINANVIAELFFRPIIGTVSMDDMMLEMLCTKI
ssDAF-12 act: activators of S. stercoralis DAF-12 nuclear receptor; HEK293 ssDAF-12/GRIP1 lit1-tk-luc reporter, luminescence; % of 3 µM dafachronic acid response; activation, % at 6.8 µM; actives 1% (n = 370,000); AID 652126;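 active = activation above the mean over all tested compounds plus 3 SD, cut at about 0.9% in these data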;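 note: 0% = DMSO-only wells and 100% = 3 µM delta7-dafachronic acid wells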
hgDAF-12 ag: activates the H. glycines DAF-12 receptor ligand-binding domain; actives 1.8% (n = 370,000); activation, % at 6.8 µM; HEK293 GAL4-hgDAF12 UAS-luciferase reporter, agonist luminescence; normalized to butyrate control;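 active = activation above a cutoff set at the mean of all screened compounds plus 3 SD, cut at about 10% in these data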;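 note: 0% = DMSO wells and 100% = sodium butyrate wells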
hgDAF12 ag: hgDAF-12 agonism, confirmation assay; activation, % at 6.8 µM; HEK293 GAL4-hgDAF12 luciferase reporter, agonist mode; percent of butyrate response; shares compounds with hgDAF-12 ag; actives 80% (n = 3,300); AID 743050;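 active = mean activation over triplicate wells above the hit cutoff derived from the earlier primary screen, cut at about 11% in these data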;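 note: 0% = DMSO low control and 100% = 2 mM sodium butyrate high control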
LXRb DAF12 ctr: counter-screen for DAF-12 agonists: agonists of human LXR-beta; shares compounds with hgDAF-12 ag; HEK293 Gal4-LXR luciferase reporter, 24 h; activation, % at 6.8 µM; 3,300 tested, under 10 active; AID 743051;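 active = mean activation of the triplicate above a set limit carried over from the primary screen, none filed active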
* marks the source's active call; other numbers are inactive results; x = no result given.

SMILES | hcDAF12 agonist | DAX1 inh-1 | GAA850 FXN act | DAX1 inh-2 | ssDAF-12 act | hgDAF-12 ag | hgDAF12 ag | LXRb DAF12 ctr
CCc1ccccc1C1C(=O)c2ccccc2C1=O | -1 | 1 | 0 | -1 | -1 | 2 | x | x
O/N=C1/CCc2cccc3cccc1c23 | 1 | 1 | 0 | 1 | -1 | 6 | x | x
Brc1ccc(-c2noc(C3CCCCC3)n2)cc1 | 0 | 0 | 4 | 0 | 0 | -1 | x | x
c1ccc(OCCNc2ccn3nc(-c4ccccc4)cc3n2)cc1 | 1 | -1 | 4 | x | -1 | 10 | x | x
CC(NC(=O)COC(=O)CNC(=O)C1CCCCC1)c1ccccc1 (stereo not given) | -1 | 0 | 0 | 0 | -1 | -1 | x | x
O=C(c1cc(-c2ccc(Cl)cc2)on1)N1CCCC1 | 4 | 3 | -3 | 2 | 1.1* | 14* | 16* | 1
C/C(=N\Nc1nccnc1Cl)c1ccc(Br)cc1 | 5.8* | 2 | 5 | 1 | 0 | 17* | 6 | 0
COc1ccc(-c2nnc(SCC(=O)N3CCOCC3)o2)cc1OC | 1 | 0 | 0 | 3 | -1 | 2 | x | x
CCCCN(C(=O)CSc1ncn[nH]1)c1c(N)n(Cc2ccccc2)c(=O)[nH]c1=O | -1 | -1 | 0 | 1 | -1 | 0 | x | x
Cc1cc(NC(=O)OC2CCCCC2)ccc1[N+](=O)[O-] | 2 | 1 | 3 | 1 | 0 | 17* | 14* | 1
CC(=O)c1cccc(NC(=O)c2ccccc2-c2ccccc2C(=O)O)c1 | -1 | -1 | -1 | -1 | -1 | 0 | x | x
COc1ccc(C(=O)Nc2ccc(C3(C#N)CCCC3)cc2)cc1 | -1 | 0 | 0 | 2 | -1 | 1 | x | x
Cc1ccc([N+](=O)[O-])cc1CN1CCN(c2ncc(Cc3ccccc3)cn2)CC1 | -1 | 0 | x | x | -1 | 1 | x | x
CC(=O)c1cccc(NC(=O)Nc2ccc3c(c2)OCO3)c1 | 1 | 2 | 2 | 2 | 0 | 14* | 14* | 0
CCOC(=O)c1sc(NC(=O)Nc2ccc(F)cc2)nc1C | 4 | 3.7* | 4 | 2 | 0 | 17* | 23* | 1
O=C(Cc1ccc(Br)cc1)NC1CCCCC1 | 1 | 0 | 1 | 1 | -2 | 0 | x | x
COc1ccc(/C=N/Nc2ccc([N+](=O)[O-])cc2)cc1O | 3 | 2 | 1 | 7.8* | 0 | 17* | 17* | 1
CC(C)(C)NC(=S)NNC(=O)c1cccc(Br)c1 | 1 | 1 | 3 | 2 | -1 | 21* | 5 | 0
Cc1ccc(S(=O)(=O)Nc2ccccn2)c(C)c1 | -1 | 0 | -1 | 1 | -1 | -1 | x | x
CSc1nsc(SCC(=O)Nc2ccc(C(C)=O)cc2)n1 | 12* | 2 | 4 | 3 | 1.0* | 14* | 21* | 1
Cc1ccc(C(=O)NCCCc2ccccc2)c(C)c1 | 5 | 3 | 3 | 6.8* | 0 | 15* | 16* | 1
Cc1cccc(N=Nc2c(C)nn(-c3ccccc3)c2N)c1C | 1 | 0 | 4 | 0 | -1 | 16* | 11* | 0
COC(=O)[C@]12C[C@H](CC(=O)NCc3ccccc3)C(=O)N(CCc3ccc(OC)c(OC)c3)C1=C[C@H](C(C)C)O[C@@H]2C1CC1 | -3 | 0 | x | x | -1 | -1 | x | x
COc1ccc(C2C(C(=O)N3CCN(c4ccccc4C)CC3)CC(=O)N2c2ccc(OC)cc2)cc1 (stereo not given) | -4 | -2 | x | x | -2 | -6 | x | x
COc1ccc(/C=C/c2nc(-c3ccccc3)cc(=O)[nH]2)cc1 | 0 | 0 | 3 | 4 | -2 | 1 | x | x
SMILES | hcDAF12 agonist | DAX1 inh-1 | GAA850 FXN act | DAX1 inh-2 | ssDAF-12 act | hgDAF-12 ag | hgDAF12 ag | LXRb DAF12 ctr
COc1ccc(C2CC(c3ccncc3)=NN2c2ccc(S(N)(=O)=O)cc2)cc1 (stereo not given) | 5 | 3 | 2 | 4 | 1 | 26* | 22* | 1
Cc1nc2ccccc2nc(C)c1=NOCc1cccc(F)c1 | 3 | 3 | 5 | 0 | 0 | 14* | -4 | 0
COc1ccc(/C=N/NS(=O)(=O)c2ccccc2)cc1OS(=O)(=O)c1ccc(C)cc1 | 0 | -1 | 2 | 1 | -1 | -1 | x | x
Cn1nnc2cc(C(=O)Nc3ccc4ccccc4c3)ccc21 | 2 | 2 | 5 | 1 | 0 | 15* | 17* | 1
Cc1cccc(C)c1NC(=O)Cn1nnc(-c2ccncc2)n1 | -2 | 0 | x | x | -2 | 1 | x | x
COc1ccc(NC(=O)c2ccc(OC(F)F)cc2)cc1Cl | 5 | 3.7* | 4 | 1 | 1.4* | 17* | 12* | 0
O=C(CSc1ccccc1)Nc1ccc(-c2nc3ccccc3[nH]2)cc1 | 0 | 2 | 2 | 0 | -1 | 16* | 13* | 0
COC(=O)[C@]12CCCCC=C1N(Cc1cccc3ccccc13)C(=O)[C@H](CC(=O)N1CCN(C(=O)C3CC3)CC1)C2 | -1 | -2 | x | x | -2 | -3 | x | x
Cc1ccc(C(=O)c2coc3ccc(O)cc23)cc1 | 5 | 4 | 4 | 2 | 1.1* | 18* | 22* | 1
O=C(c1cc(F)cc(F)c1)N1CCCC(c2nc(-c3cccs3)no2)C1 (stereo not given) | -1 | 0 | x | x | -1 | 1 | x | x
CC(C)c1ccc(NC(=S)NC2CCCCCC2)cc1 | 2 | 2 | 3 | -1 | -1 | 16* | 9 | 0
CCOc1ccc(Br)cc1C(=O)N/N=C/c1cccnc1 | 1 | 0 | -1 | -1 | -2 | 0 | x | x
O=C(Nc1ccc(OC(F)F)c(Cl)c1)c1ccccn1 | 4 | 4.5* | 7 | 5.2* | 1.4* | 14* | 17* | 1
CCC1(c2ccc(F)cc2)NC(=O)N(CC(=O)Nc2ccc(-c3nc4ccc(C)cc4s3)cc2)C1=O (stereo not given) | 5 | 3.8* | 5 | 1 | 1 | 20* | 16* | 1
N/C(=N\OC(=O)COc1ccc(Cl)cc1Cl)c1ccncc1 | 5 | 4.0* | 3 | 6.2* | 0 | 16* | 21* | 1
Cc1cc(C)nc(NC(=S)Nc2ccc(F)cc2F)c1 | 1 | -1 | 0 | 0 | -2 | 0 | x | x
O=C(Nc1ccc(N2CCCC2)cc1)c1ccc2ccccc2c1 | 2 | 3 | 3 | 1 | 0 | 16* | 12* | 1
CC(C)(C)N1C(=O)[C@H]2[C@@H](c3ccc(Br)cc3)N3C(=O)N(c4cccc(F)c4)C(=O)[C@@]3(Cc3ccccc3)[C@H]2C1=O | -1 | 0 | 6 | 0 | -1 | -1 | x | x
